Key:
[1] = target: RAF proto-oncogene serine/threonine-protein kinase (Homo sapiens) (UniProt P04049); details: at 1 µM;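 further: values are the mean percent inhibition of CRAF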
[2] = target: T1, Interleukin-1 receptor-associated kinase 4 (Homo sapiens) (UniProt Q9NWZ3); details: at 0.1 µM
T1 sequence (whole entry): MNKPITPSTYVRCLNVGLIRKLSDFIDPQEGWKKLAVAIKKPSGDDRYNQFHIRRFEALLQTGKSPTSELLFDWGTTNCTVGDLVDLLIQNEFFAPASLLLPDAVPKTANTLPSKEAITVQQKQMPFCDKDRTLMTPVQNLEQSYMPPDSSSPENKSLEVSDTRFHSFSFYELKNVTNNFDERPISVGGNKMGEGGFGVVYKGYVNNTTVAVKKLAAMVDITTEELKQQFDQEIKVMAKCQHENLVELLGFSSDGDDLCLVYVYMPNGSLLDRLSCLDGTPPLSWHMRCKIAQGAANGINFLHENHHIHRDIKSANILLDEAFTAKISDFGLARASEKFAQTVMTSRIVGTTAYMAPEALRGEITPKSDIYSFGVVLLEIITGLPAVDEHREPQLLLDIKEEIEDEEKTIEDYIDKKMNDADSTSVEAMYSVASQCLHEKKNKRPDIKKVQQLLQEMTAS

[3] = target: T1, Interleukin-1 receptor-associated kinase 4 (Homo sapiens); details: at 1 µM
[4] = target: Leucine-rich repeat serine/threonine-protein kinase 2 (Homo sapiens) (UniProt Q5S007); details: at 0.1 µM
[5] = target: Leucine-rich repeat serine/threonine-protein kinase 2 (Homo sapiens) (UniProt Q5S007); details: at 1 µM
[6] = tested on: Leucine-rich repeat serine/threonine-protein kinase 2 (Homo sapiens), Q5S007 [G2019S]; details: at 0.1 µM
[7] = tested on: Leucine-rich repeat serine/threonine-protein kinase 2 (Homo sapiens), Q5S007 [G2019S]; details: at 1 µM

Chain of Leucine-rich repeat serine/threonine-protein kinase 2 (Homo sapiens), Q5S007 [G2019S] (Q5S007 whole entry G2019S): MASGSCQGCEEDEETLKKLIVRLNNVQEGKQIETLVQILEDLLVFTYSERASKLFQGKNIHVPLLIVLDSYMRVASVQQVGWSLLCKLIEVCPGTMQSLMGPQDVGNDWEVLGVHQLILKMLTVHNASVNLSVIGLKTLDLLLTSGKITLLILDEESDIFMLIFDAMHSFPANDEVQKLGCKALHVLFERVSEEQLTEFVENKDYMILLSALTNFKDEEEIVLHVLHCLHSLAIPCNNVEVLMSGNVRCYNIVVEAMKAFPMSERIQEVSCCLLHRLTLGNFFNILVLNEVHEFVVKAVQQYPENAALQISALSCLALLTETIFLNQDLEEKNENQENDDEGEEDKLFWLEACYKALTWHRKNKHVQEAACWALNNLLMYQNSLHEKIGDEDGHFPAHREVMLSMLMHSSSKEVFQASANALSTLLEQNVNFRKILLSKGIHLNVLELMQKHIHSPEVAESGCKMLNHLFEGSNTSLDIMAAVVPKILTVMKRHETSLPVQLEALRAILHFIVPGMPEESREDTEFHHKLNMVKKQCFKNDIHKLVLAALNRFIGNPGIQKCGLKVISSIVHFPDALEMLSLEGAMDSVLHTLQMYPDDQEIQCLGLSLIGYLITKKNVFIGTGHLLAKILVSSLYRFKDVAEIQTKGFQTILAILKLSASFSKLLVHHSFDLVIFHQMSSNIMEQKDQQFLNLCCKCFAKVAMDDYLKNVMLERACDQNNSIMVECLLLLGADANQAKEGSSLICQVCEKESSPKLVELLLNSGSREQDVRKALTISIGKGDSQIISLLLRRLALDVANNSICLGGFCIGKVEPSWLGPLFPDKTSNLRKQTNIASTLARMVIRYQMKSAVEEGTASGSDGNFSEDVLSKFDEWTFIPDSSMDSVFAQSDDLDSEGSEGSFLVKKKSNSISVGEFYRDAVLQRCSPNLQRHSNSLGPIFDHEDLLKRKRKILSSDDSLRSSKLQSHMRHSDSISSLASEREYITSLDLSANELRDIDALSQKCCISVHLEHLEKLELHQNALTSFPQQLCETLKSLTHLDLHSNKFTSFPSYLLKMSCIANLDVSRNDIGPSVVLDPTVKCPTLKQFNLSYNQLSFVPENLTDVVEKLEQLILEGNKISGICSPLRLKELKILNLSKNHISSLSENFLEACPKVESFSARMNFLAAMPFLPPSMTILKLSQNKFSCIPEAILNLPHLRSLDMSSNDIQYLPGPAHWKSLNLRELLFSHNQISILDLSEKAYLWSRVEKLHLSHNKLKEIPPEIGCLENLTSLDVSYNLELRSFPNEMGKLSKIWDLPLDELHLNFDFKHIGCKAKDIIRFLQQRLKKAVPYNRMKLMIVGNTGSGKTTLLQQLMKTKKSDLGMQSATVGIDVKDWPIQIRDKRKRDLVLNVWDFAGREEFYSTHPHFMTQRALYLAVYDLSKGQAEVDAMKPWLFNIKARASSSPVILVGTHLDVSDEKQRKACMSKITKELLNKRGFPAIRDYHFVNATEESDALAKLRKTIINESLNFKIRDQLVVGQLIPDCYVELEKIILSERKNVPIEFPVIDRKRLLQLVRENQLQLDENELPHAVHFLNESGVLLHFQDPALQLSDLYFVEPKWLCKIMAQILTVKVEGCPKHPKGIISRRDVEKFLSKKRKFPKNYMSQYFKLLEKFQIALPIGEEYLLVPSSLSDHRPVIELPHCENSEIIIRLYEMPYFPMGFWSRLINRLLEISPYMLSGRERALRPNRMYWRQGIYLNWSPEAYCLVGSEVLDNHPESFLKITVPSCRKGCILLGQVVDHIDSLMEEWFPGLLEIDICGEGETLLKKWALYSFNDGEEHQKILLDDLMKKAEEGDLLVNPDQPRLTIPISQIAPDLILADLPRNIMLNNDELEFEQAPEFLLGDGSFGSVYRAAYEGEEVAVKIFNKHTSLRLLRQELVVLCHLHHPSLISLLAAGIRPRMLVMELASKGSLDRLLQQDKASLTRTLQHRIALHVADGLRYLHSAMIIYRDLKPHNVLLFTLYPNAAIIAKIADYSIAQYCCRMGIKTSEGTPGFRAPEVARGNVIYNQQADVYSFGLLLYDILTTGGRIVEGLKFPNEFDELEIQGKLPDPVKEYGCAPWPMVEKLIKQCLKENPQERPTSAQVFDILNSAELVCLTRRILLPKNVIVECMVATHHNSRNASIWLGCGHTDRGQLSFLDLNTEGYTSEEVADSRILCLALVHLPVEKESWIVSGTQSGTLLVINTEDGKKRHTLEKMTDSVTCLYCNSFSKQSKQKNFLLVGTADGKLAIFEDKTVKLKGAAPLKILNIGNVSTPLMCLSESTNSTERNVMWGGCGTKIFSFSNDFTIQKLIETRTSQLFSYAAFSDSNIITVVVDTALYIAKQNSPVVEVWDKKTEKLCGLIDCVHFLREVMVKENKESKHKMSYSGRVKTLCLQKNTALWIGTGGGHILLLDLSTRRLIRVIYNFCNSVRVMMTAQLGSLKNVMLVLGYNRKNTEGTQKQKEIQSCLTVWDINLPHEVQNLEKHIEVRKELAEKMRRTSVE
Chain of Leucine-rich repeat serine/threonine-protein kinase 2 (Homo sapiens) (Q5S007 whole entry): as the sequence (Q5S007 whole entry G2019S) above, with S2019G counted along it
Chain of RAF proto-oncogene serine/threonine-protein kinase (Homo sapiens) (P04049 whole entry): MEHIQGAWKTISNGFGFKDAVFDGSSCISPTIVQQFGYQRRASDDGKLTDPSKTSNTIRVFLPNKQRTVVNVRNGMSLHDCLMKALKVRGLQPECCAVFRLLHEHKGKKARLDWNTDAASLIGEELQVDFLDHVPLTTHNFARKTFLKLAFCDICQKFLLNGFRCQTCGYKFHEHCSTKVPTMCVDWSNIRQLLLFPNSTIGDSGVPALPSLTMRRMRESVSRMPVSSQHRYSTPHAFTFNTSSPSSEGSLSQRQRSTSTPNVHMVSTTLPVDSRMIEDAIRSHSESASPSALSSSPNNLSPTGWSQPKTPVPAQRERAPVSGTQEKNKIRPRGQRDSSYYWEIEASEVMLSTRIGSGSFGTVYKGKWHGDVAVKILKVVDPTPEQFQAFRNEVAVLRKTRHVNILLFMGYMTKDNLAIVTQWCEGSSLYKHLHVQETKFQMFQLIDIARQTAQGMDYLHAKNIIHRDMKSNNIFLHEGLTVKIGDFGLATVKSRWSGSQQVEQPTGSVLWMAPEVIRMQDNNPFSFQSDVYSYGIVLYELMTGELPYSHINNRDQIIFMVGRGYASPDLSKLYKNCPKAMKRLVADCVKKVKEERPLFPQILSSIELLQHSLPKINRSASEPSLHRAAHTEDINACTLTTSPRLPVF

Structure (SMILES) | inhibition [1] [%] | inhibition [2] [%] | inhibition [3] [%] | inhibition [4] [%] | inhibition [5] [%] | inhibition [6] [%] | inhibition [7] [%]
O=C1Nc2ccc(C(=O)c3ccco3)cc2C1=Cc1cc(Cl)c(O)c(Cl)c1 | 48.6 | 3.84 | 5.2 | 22.8 | 24 | 61.1 | 63.9
COc1cc2ncn(-c3cc(O[C@@H](C)c4ccccc4Cl)c(C(N)=O)s3)c2cc1OC | 4.09 | 1.23 | 2.08 | 10.9 | 50 | 24 | 64
Cc1nn(C)c2cc(N(C)c3ccnc(Nc4cccc(S(N)(=O)=O)c4)n3)ccc12 | 3.83 | 2.51 | 6.18 | 1.65 | 7 | 4.07 | 12.3
CCN1CCC(CC(=O)Nc2n[nH]c3nc(-c4cccs4)c(Br)cc23)CC1 | 1.23 | -3.96 | -0.76 | -0.41 | 2.42 | 0.89 | 2.44
CC1=C(C(=O)Nc2ccc3[nH]ncc3c2)C(c2ccc(Cl)c(Cl)c2)CC(=O)N1 (stereo unspecified) | 2.44 | -3.53 | 0.93 | 2.44 | 4.77 | 0.95 | 8.99
COc1ccc2cc(-c3c(-c4ccncc4)nc(-c4ccc([S+](C)[O-])cc4)n3C)ccc2c1 (stereo unspecified) | 9.73 | 3.57 | 1.12 | 2.6 | 4.23 | 3.37 | 5.02
Cc1ccc(NC(=O)c2ccnc(N3CCCC3)c2)cc1-c1ccc(C(=O)NCC2CC2)cc1 | -6.49 | -0.18 | 2.34 | 1.63 | 6.13 | 4.42 | 7.81
CS(=O)(=O)CCN(CC#N)Cc1ccc(-c2ccc3ncnc(Nc4ccc(OCc5cccc(F)c5)c(Cl)c4)c3c2)o1 | -3.46 | 0.21 | 0.75 | -6.54 | -8.08 | -3.2 | -2.31
CNC(=O)c1cncc(/C=C/c2c(Cl)cccc2Cl)c1 | 0.92 | 1.25 | 2.37 | 0.98 | 7.19 | 5.24 | 14.7
CCCN1CCC(Oc2cc(Nc3nc(Nc4cccc(F)c4C(N)=O)c4cc[nH]c4n3)c(OC)cc2Cl)CC1 | 5.41 | -2.83 | 2.25 | 11.5 | 19.6 | 12.8 | 55.9
COc1ccc(-c2coc3ncnc(N)c23)cc1 | 4.1 | 0.41 | 1.48 | 3.62 | 6.4 | 4.35 | 7.19
Cc1ccc(C(=O)NC2CCCCC2)cc1-c1ccc(C(=O)NCC2CC2)cc1 | 0.13 | -1.27 | 1.67 | 6.21 | 6.84 | 3.47 | 3.31
O=C(Nc1n[nH]c2nc(-c3ccco3)c(Br)cc12)C1CC1 | 2.37 | 5.57 | 1.08 | 2.41 | 2.93 | 2.74 | 6.98
CCn1c(-c2nonc2N)nc2cnc(Oc3cccc(NC(=O)c4ccc(OCCN5CCOCC5)cc4)c3)cc21 | 6.03 | 3.17 | 1.66 | 0.83 | 9.41 | 4.44 | 29.3
Nc1nc(-c2ccccn2)c(-c2ccc3ncccc3n2)s1 | 2.42 | -3.29 | 1.27 | 2.15 | 4.38 | 1.86 | 5.88
CCn1c(-c2nonc2N)nc2c(C#CC(C)(C)O)nc(CN3CCCC3)cc21 | -7.96 | 3.31 | -0.93 | -0.1 | 1.92 | 0.81 | 3.54
COc1cc2c(cc1Nc1nc(N3CCc4ccccc43)c3cc[nH]c3n1)N(C(=O)CN(C)C)CC2 | -4.34 | -0.95 | 0.98 | 17.6 | 19.3 | 18.2 | 57.1
COc1ccccc1Nc1ncc(-c2ccccc2)o1 | 1.9 | 2.31 | 2.99 | 4.53 | 8.57 | 6.36 | 11.3
Fc1cccc(COc2ccc(Nc3ncnc4sc(-c5cccs5)cc34)cc2Cl)c1 | -2.15 | 0.39 | 1.34 | 1.83 | 4.84 | 3.4 | 6.24
O=C1NC(=O)C(c2ccccc2Cl)=C1Nc1cccc(O)c1 | -0.43 | -2 | 1.87 | 4.27 | 13.2 | 3.28 | 14.6
CS(=O)(=O)CCNCc1nc(-c2ccc3ncnc(Nc4ccc(F)c(Cl)c4)c3c2)cs1 | -0.82 | 0.41 | 1.35 | 2.13 | 5.82 | 1.31 | 2.37
N#Cc1c(NC(=O)c2cccc3ccccc23)sc2c1CCCC2 | 3.48 | 2.64 | 1.05 | 1.35 | 2.73 | 1.99 | 3.65
COc1ccc(-c2ccncc2)cc1C(N)=O | -2.86 | 1.8 | 2.34 | 2.67 | 5.73 | 4.45 | 9.13
NC(=O)c1cccc(Nc2nccc(Nc3cccc4[nH]ncc34)n2)c1 | -3.49 | -3.26 | 3.19 | 0.85 | 8.7 | 4.42 | 30.9

Structure (SMILES) | inhibition [1] [%] | inhibition [2] [%] | inhibition [3] [%] | inhibition [4] [%] | inhibition [5] [%] | inhibition [6] [%] | inhibition [7] [%]
O=C1NC(=O)C(c2cccc(Cl)c2)=C1Nc1ccc(O)c(Cl)c1 | 3.11 | 2.97 | 0.96 | 4.5 | 18.4 | 4.28 | 30
COC(=O)Nc1nc2cc(Oc3ccc(NC(=O)Nc4cccc(C(=O)O)c4)cc3)ccc2[nH]1 | 0.7 | 1.45 | 0.26 | -4.47 | 4.49 | -2.68 | 3.07
CC1=C(C(=O)Nc2ccc3[nH]ncc3c2)C(c2ccc3ccccc3c2)CC(=O)N1 (stereo unspecified) | 1.65 | 3.06 | 0.83 | 4.73 | 10.1 | 6.31 | 25
CCn1c(-c2nonc2N)nc2ccncc21 | 14 | 2.09 | 0.65 | 1.49 | 2.85 | 1.49 | 6.2
Cc1cc(O)cc(C)c1/C=C/c1cncc(-c2nn[nH]n2)c1 | 60.8 | 1.46 | 2.18 | 1.54 | 10.4 | 6.18 | 35.4
COc1cc2ncn(-c3cc(O[C@H](C)c4ccccc4Cl)c(C(N)=O)s3)c2cc1OC | 2.16 | -1.67 | 3.82 | 5.85 | 21.6 | 12.1 | 51.9
COc1ccc(-c2nn3ncccc3c2-c2ccnc(Nc3ccc(Cl)c(C(F)(F)F)c3)n2)cc1 | -8.01 | 2.17 | 0.42 | 0.37 | 1.12 | 2.99 | 3.98
CC(C)=Cc1cccc2c1/C(=N/Nc1ccc(S(N)(=O)=O)cc1)C(=O)N2 | -1.14 | -0.76 | 0.79 | 14.9 | 65.4 | 17.7 | 60.9
NS(=O)(=O)c1cccc(-c2ccc3c(NC(=O)C4CC4)n[nH]c3c2)c1 | -2.5 | 1.83 | -0.64 | -2.61 | 1.25 | 1.47 | 1.75
Cn1cc(C=C2C(=O)Nc3cccnc32)c2ccccc21 |  | 6.41 | 5.04 | 8.55 | 20.8 | 15 | 55.4
Nc1ncnc2occ(-c3ccc(NC(=O)Nc4cccc(C(F)(F)F)c4)cc3)c12 | -2.58 | 2.03 | 2.34 | 17.1 | 57.9 | 13.1 | 42.8
CCn1c(-c2nonc2N)nc2c(C#CC(C)(C)O)nc(OC[C@@H](N)c3ccccc3)cc21 | 3.8 | -2.13 | 0.37 | 2.04 | 8.46 | 2.34 | 19.7
O=C1NC(=O)C(c2ccc(Cl)cc2)=C1Nc1ccc(Cl)c(C(=O)O)c1 |  | -1.49 | -0.81 | -0.67 | 0.65 | 1.27 | 3.84
CCn1c(-c2nonc2N)nc2cncc(C(=O)N3CCNCC3)c21 | -2.31 | 2.74 | 3.54 | 1.69 | 0.35 | 3.72 | 7.17
Nc1ncnc2occ(-c3ccc(NC(=O)Nc4cc(C(F)(F)F)cc(C(F)(F)F)c4)cc3)c12 | 3.32 | -4.93 | 1.16 | 9.63 | 16.7 | 4.56 | 26.1
NS(=O)(=O)c1ccc(N/N=C2\C(=O)Nc3ccc(C(=O)NCCc4c[nH]cn4)cc32)cc1 |  | -1.81 | 2.08 | 10.3 | 16.9 | 15.3 | 50
COc1ccc(COc2ccc(Cc3cnc(N)nc3N)cc2OC)cc1 |  | 1.04 | 0.89 | 4.88 | 5.38 | 3.29 | 5.32
COc1cc2ncn(-c3cc(OCc4ccccc4C(F)(F)F)c(C(N)=O)s3)c2cc1OC | -0.64 | 1.2 | 1.85 | 1.63 | 16.1 | 5.35 | 40.1
CCc1cccc(NC(=O)Nc2ccc(Oc3ccc4nc(NC(=O)OC)[nH]c4c3)cc2)c1 | 4.58 | 0.53 | 1.04 | 9.23 | 8.78 | 5.51 | 8.2
COC(=O)Nc1nc2cc(Oc3cccc(NC(=O)Nc4cc(C(F)(F)F)ccc4F)c3)ccc2[nH]1 |  | 3.51 | -0.12 | 0.62 | 1.81 | 2.19 | 4.67
CCn1c(-c2nonc2N)nc2cncc(C(=O)N3CC[C@H](N)C3)c21 | 3.85 | 2.88 | 2.25 | 4.57 | 14.5 | 7.16 | 29.5
CC(=O)Nc1cccc(C#Cc2cncnc2Nc2ccc(OCc3cccc(F)c3)c(Cl)c2)n1 | -2.95 | -0.61 | -0.89 | 3.07 | 4.78 | 2.03 | 5
CS(=O)(=O)CCNCc1ccc(-c2ccc3ncnc(Nc4ccc(OCc5ccccc5)c(Cl)c4)c3c2)o1 | -1.69 | 0.4 | 0.86 | 2.66 | 7.97 | 4.51 | 7.5
CS(=O)(=O)CCNCc1ccc(-c2ccc3ncnc(Nc4ccc(OCc5cccc(F)c5)c(C(F)(F)F)c4)c3c2)o1 | 12.1 | 4.38 | 1.89 | 0.82 | 1.68 | 3.39 | 2.93

Reference: ChEMBL document CHEMBL1961873, “Compounds: GSK PKIS; Assays: Nanosyn kinase panel” (2012)
